Assay results from PubChem BioAssay (NCI).
The panel holds about 79,000 compounds, 15% with a hit somewhere; the sample as a whole holds those more often. Cut-off read from the data, not from the text of the source: active = growth inhibition above about 70%; inactive = the rest.

Legend:
[1] = NCI Yeast Anticancer Drug Screen. Data for the rad50 strain (AID 155);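 note: 0% = growth of vehicle-only cultures of the same strain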; conditions: S. cerevisiae rad50 strain growth inhibition; at 50.0 µM; hits give high values
Summary of the method: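 A DNA repair-deficient yeast mutant serves as the test organism; compound-induced growth inhibition is calculated against vehicle-treated cells.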

[2] = NCI Yeast Anticancer Drug Screen. Data for the mec2-1 strain (AID 157); conditions: S. cerevisiae mec2-1 strain, at 50.0 µM, hits give high values
Summary of the method: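 Compounds were applied to mec2-1 yeast cells. Their growth was then compared with that of vehicle-treated cultures to give growth inhibition.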

[3] = NCI Yeast Anticancer Drug Screen. Data for the sgs1 mgt1 strain (AID 161);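 note: 0% = growth of cultures given vehicle only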; conditions: S. cerevisiae sgs1 mgt1 strain, at 50.0 µM, hits give high values
Summary of the method: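 Yeast cells carrying a defined DNA-repair defect were exposed to test compounds. Growth inhibition was measured relative to vehicle-treated controls.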

[4] = NCI Yeast Anticancer Drug Screen. Data for the cln2 rad14 strain (AID 165);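 note: 0% = growth equal to vehicle treated cultures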; conditions: S. cerevisiae cln2 rad14 strain, at 50.0 µM, hits give high values
Summary of the method: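 Strain: cln2 rad14 yeast, altered in cell cycle control and DNA damage repair. Read-out: growth inhibition vs vehicle.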

[5] = NCI Yeast Anticancer Drug Screen. Data for the bub3 strain (AID 167); conditions: S. cerevisiae bub3 mutant strain, at 50.0 µM, hits give high values
Summary of the method: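 Inhibition values come from growth of compound-treated mutant yeast normalised to vehicle-treated controls.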

[6] = NCI Yeast Anticancer Drug Screen. Data for the mlh1 rad18 strain (AID 175); conditions: S. cerevisiae mlh1 rad18 strain growth inhibition; at 50.0 µM; hits give high values
Summary of the method: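 A repair-deficient yeast strain is exposed to test compound, and growth is scored relative to vehicle-treated controls.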

Measured: growth inhibition

OCCc1c[nH]c2ccccc12
inactive: [1] -18.7% | [2] -16.2% | [3] 10.5% | [4] -17.3% | [5] -1.85% | [6] 11.8%

COC(=O)N/N=C(\C)c1sc(-c2nc(C)c(/C(C)=N/NC(=O)OC)s2)nc1C
inactive: [1] 17.9% | [2] 0.95% | [3] -27.4% | [4] -35.6% | [5] 3.05% | [6] 1.05%

CCSCCOC(=S)Nc1ccccc1
inactive: [1] -6.25% | [2] -8.05% | [3] -4.9% | [4] 0.7% | [5] 4.25% | [6] 7.1%

O=C(COc1ccc(Cl)cc1)Nc1ccc(S(=O)(=O)O)c2ccccc12
inactive: [1] 9% | [2] 0.6% | [3] -12.4% | [4] -5% | [5] 1.65% | [6] 13.4%

COC(=O)CC1(O)C(C=C(C)C)C(C(=O)OC)C(=O)C(C(=O)OC)C1C(=O)OC (stereo unspecified)
inactive: [1] -10.8% | [2] -7.15% | [3] -28.9% | [4] -3.5% | [5] -32.2% | [6] -1.25%

CC(C)CC(=O)c1ccc2ccccc2c1O
inactive: [1] -0.1% | [2] -17.1% | [3] 6.7% | [4] -12.2% | [5] -14.2% | [6] 5.95%

O=S(=O)(O)n1ccnc1 (tested in a mixture with another compound)
inactive: [1] 20.9% | [2] 12.3% | [3] 1.3% | [4] -27.9% | [5] 14.7% | [6] 18.4%

O=C(CC(=O)n1nc(-c2ccccc2)c(N=Nc2ccccc2Cl)c1-c1ccccc1)Nc1ccc(Cl)cc1
inactive: [1] -9.5% | [2] 8.45% | [3] -3.95% | [4] 13.9% | [5] -18.7% | [6] -8.65%

CCOC(=O)c1ccnc2ccccc12
inactive: [1] -5.05% | [2] -3.75% | [3] 1.1% | [4] -4.85% | [5] 5.65% | [6] 3.7%

Fc1ccc(-c2cc(-c3ccc(F)cc3)cc(-c3ccc(F)cc3)c2)cc1
inactive: [1] -0.4% | [2] 11.5% | [3] 13.2% | [4] 14.2% | [5] -8.15% | [6] 10.4%

COc1ccc(-c2cc3cc(OC)c(OC)cc3c[n+]2C)cc1OC
inactive: [1] 28.3% | [2] 5.4% | [3] 5.6% | [4] 16.1% | [5] -2.3% | [6] -0.55%

CC1N(/N=C/c2ccccc2)C(c2ccccc2)C(c2ccccc2)N1/N=C/c1ccccc1 (stereo unspecified)
inactive: [1] 11.4% | [2] 15% | [3] 17.2% | [4] 5.3% | [5] 1.75% | [6] 6.25%

O=C(Nc1ccc2ccccc2c1)c1ccc(Cl)cc1
inactive: [1] 4.65% | [2] -9.65% | [3] -15.1% | [4] 7.05% | [5] 31.4% | [6] 1.4%

CO[C@@]12CC(=O)/C(=C(O)\C=C\c3ccccc3)C(=O)[C@]1(OC)Cc1ccccc1O2
inactive: [1] 35.1% | [2] 31.9% | [3] 33.6% | [4] 18.6% | [5] 34.2% | [6] 24.6%

C=CCc1nc2c([nH]1)c(=O)n(C)c(=O)n2C
inactive: [1] 33.5% | [2] -2.2% | [3] 37.6% | [4] 11.7% | [5] -6.8% | [6] 18.6%

CCOC(=O)/C(C#N)=C\C1(C)CCC(C)=CO1 (stereo unspecified)
inactive: [1] -1.8% | [2] -8.65% | [3] -7.9% | [4] -31.6% | [5] -4.85% | [6] -3.25%

CC1(C)[C@@H]2CC[C@](C)(O)[C@H]1C2
inactive: [1] 0.45% | [2] -1.05% | [3] -1.65% | [4] 8.5% | [5] -3.15% | [6] 2.3%

N#CNC1=NC(N)C(c2nc3ccccc3[nH]2)=C(CCCC(=O)Nc2cccc([N+](=O)[O-])c2)N1 (stereo unspecified)
inactive: [1] 17.1% | [2] 17.1% | [3] 5.45% | [4] 25.9% | [5] 35.9% | [6] 5.65%

O=c1c2c(nc3n1CCC3)sc1c(O)c(Br)ccc12
inactive: [1] -44.7% | [2] -26.6% | [3] -46.7% | [4] -25.1% | [5] -40% | [6] -52.1%

S=C(Oc1ccccc1)Oc1ccc2ccccc2c1
inactive: [1] 9.7% | [2] -6.8% | [3] -9.7% | [4] -6.55% | [5] 15.3% | [6] -11.6%

ClCCCOC1CCCCO1 (stereo unspecified)
inactive: [1] -20.1% | [2] -40.5% | [3] -21.1% | [4] 26.9% | [5] -7.6% | [6] 1.4%

COc1ccc(C)c2c1CCCC2
inactive: [1] -8.6% | [2] 9.75% | [3] -5.05% | [4] -60.2% | [5] -6.8% | [6] -14.5%

CN(C)/N=C1/CCC(C(F)(F)F)(C(F)(F)F)O1
inactive: [1] 40.1% | [2] 31.6% | [3] 41.5% | [4] 28.9% | [5] 5.1% | [6] -18.4%

COC(=O)C(C)CC(C)C(=O)OC (stereo unspecified)
inactive: [1] 19.6% | [2] -15.8% | [3] 17.6% | [4] 12.7% | [5] -2.95% | [6] 16.4%

CCOc1ccccc1C(=O)N(CC)CC
inactive: [1] -8.55% | [2] -3.2% | [3] -4.6% | [4] -5.85% | [5] -9.8% | [6] -5.65%

COc1ccc(Nc2nc3ccccc3nc2-c2cccs2)cc1
inactive: [1] 5.2% | [2] -3.8% | [3] 23.5% | [4] -1.45% | [5] 14.3% | [6] 17.3%

Cc1c(-c2ccccc2)cc(O)c2nc3ccccc3n12
inactive: [1] -31.2% | [2] 6.45% | [3] -16.6% | [4] 2.45% | [5] 11.9% | [6] -36.9%

CCOP(=O)(OCC)C(C(=O)OC)C(=O)C(=O)Nc1cccc([N+](=O)[O-])c1 (stereo unspecified)
inactive: [1] 7.8% | [2] -5.85% | [3] 23.2% | [4] -58.6% | [5] 0.35% | [6] 1.45%

O=S(=O)(O)CCNC(=S)C(=S)NCCS(=O)(=O)O
inactive: [1] 29.1% | [2] 14.2% | [3] 7.75% | [4] 6.2% | [5] 8.7% | [6] 5.7%

CCCCCCCCCCCCCCCCC1=C(C(=O)OC)NC(N)=NC1O (stereo unspecified)
inactive: [1] 29% | [2] 0.25% | [3] -20.8% | [4] -10.1% | [5] 4.7% | [6] 22.1%

CC(NC(=O)C(N)CCC(=O)O)C(=O)NCP(=O)(O)O (stereo unspecified)
inactive: [1] -13.1% | [2] -49% | [3] 0.35% | [4] 26.4% | [5] 4.25% | [6] 8%

CCCCOC(=O)CNC(=O)OC/C=C/C#CC#C/C=C/COC(=O)NCC(=O)OCCCC
inactive: [1] -20.2% | [2] -35.8% | [3] -24.4% | [4] -17.9% | [5] 0.3% | [6] -19.9%

Nc1c(Cl)cccc1C(=O)c1ccccc1C(=O)O
inactive: [1] -9.8% | [2] 4.8% | [3] 5.4% | [4] -14.8% | [5] 1% | [6] -3.15%

CC(C)SCCC#N
inactive: [1] 13% | [2] -8.55% | [3] -13.1% | [4] -5.5% | [5] -3.7% | [6] -4.75%

Nc1cccc2c1C(=O)c1cccc(N)c1C2=O
inactive: [1] 7.65% | [2] 16.4% | [3] 8.4% | [4] -7.35% | [5] 8.2% | [6] 21.9%

CC(C)(C)OC(=O)NC(CSCc1ccc(C(=O)c2ccccc2)cc1)C(=O)O (stereo unspecified)
inactive: [1] -23.9% | [2] -28.1% | [3] -15.3% | [4] 10.6% | [5] -12.8% | [6] -2.3%

O=[N+]([O-])c1ccc(N=Nc2c(S(=O)(=O)O)cc3cc(S(=O)(=O)O)ccc3c2O)c([N+](=O)[O-])c1
inactive: [1] 24.3% | [2] 0.9% | [3] 30.9% | [4] 31.3% | [5] 32.1% | [6] 20.2%

O=[N+]([O-])c1ccccc1-c1ccccc1[N+](=O)[O-]
inactive: [1] 24.7% | [2] 16.3% | [3] 33.8% | [4] 10% | [5] -24.4% | [6] -10.8%

O=C(Nc1ccc(Cl)cc1)Nc1nnc2nc(C3(c4nc5nnc(NC(=O)Nc6ccc(Cl)cc6)n5[nH]c4=O)CCCC3=O)c(=O)[nH]n12
inactive: [1] -23.3% | [2] -19.5% | [3] -11.7% | [4] -32.2% | [5] 10.9% | [6] -2.75%

COc1ccc(Br)cc1C1SCC(=O)N1c1nncs1 (stereo unspecified)
inactive: [1] 12% | [2] 7.7% | [3] 26.8% | [4] 11.2% | [5] 16.4% | [6] 23.8%

CN(C)CCNc1ccc(CO)c2sc3ccc(O)cc3c(=O)c12
inactive: [1] 11.4% | [2] -3.65% | [3] 12.1% | [4] -32% | [5] 12.2% | [6] -9.25%
